In PubChem BioAssay AID652072 (Broad Institute, 2013):
Results filed as inconclusive are left out. Active and inactive are the calls of the source. No rule for the calls is given here.

Assay: caspase 3/7 activation in LOX IMVI melanoma cells, dose response, mechanism study for HRAS target identification, cell-based, luminescence, multiple timepoints, dry powder (AID 652072)
Conditions: caspase 3/7 luminescence, apoptosis; series mostly up to 35 µM

outcome, inactive:
Cc1onc(C(=O)N2CCN(C(c3ccc(Cl)cc3)c3ccc(Cl)cc3)CC2)c1[N+](=O)[O-]
C#CCCCC(=O)NCCOCCOCCOc1ccc(N(C(=O)CCl)C(C(=O)NCCc2ccccc2)c2cccs2)cc1Cl (centres undefined)
Cc1onc(C(=O)N2CCN(C(c3ccc(Cl)cc3)c3ccc(OCCOCCOCCNC(=O)OC(C)(C)C)cc3)CC2)c1[N+](=O)[O-] (centres undefined)
CCC(=O)N(c1ccc(OC)c(Cl)c1)C(C(=O)NCCc1ccccc1)c1cccs1 (centres undefined)
